Laboratory results reported in PubChem BioAssay AID449762 (Southern Research Specialized Biocontainment Screening …, 2010).
In all, about 330,000 compounds went through this assay and about 1,900 (0.58%) were called active. Not shown: some 4% with an inconclusive outcome. Rule as the data show it: inconclusive = inhibition above about 70% without an active follow-up result; inactive = below that. The list is a sample of the results. Measured potencies and affinities stand elsewhere.

Assay: M. tuberculosis growth inhibition, HTS (AID 449762);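 also: bacterial growth assessed after seven days of incubation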
Details: M. tuberculosis H37Rv growth inhibition, 7H9 media; at 25 µM; active compounds read high

| SMILES | inhibition |
| --- | --- |
| Oc1ccc(/C=N/Nc2cc(N3CCCC3)nc(N3CCCC3)n2)cc1 | 4.32% (inactive) |
| COc1ccc(/C=N/Nc2nc(N3CCCC3)nc(N3CCCC3)n2)cc1 | -3.33% (inactive) |
| CCN(CC)C(=O)CSc1nc2[nH]ncc2c(=O)[nH]1 | -0.87% (inactive) |
| Cc1ccc(C)c2c1[nH]c1ccccc12 | 6.73% (inactive) |
| COc1cc2[nH]c3ccccc3c2cc1C | -8.31% (inactive) |
| O=c1oc(CCO)cc2ccc(Br)cc12 | 9.08% (inactive) |
| COc1ccccc1NC(=O)c1c[nH]c2ccccc12 | 0.76% (inactive) |
| CN1CCN(C(=O)CCN2C(=O)/C(=C/c3ccccc3Cl)SC2=S)CC1 | 49.8% (inactive) |
| O=C(CCN1C(=O)/C(=C/C=C/c2ccccc2)SC1=S)Nc1ccccn1 | -4.47% (inactive) |
| O=C(CCN1C(=O)/C(=C/c2ccccc2Cl)SC1=S)N1CCOCC1 | 69% (inactive) |
| Cc1ccc(/C=C2\SC(=S)N(CCCC(=O)Nc3ccccn3)C2=O)cc1 | 0.58% (inactive) |
| COC(=O)c1ccc(NC(=S)NC(=O)c2cccnc2)cc1 | -0.36% (inactive) |
| COc1ccccc1-n1c(O)c(C=NCCN2CCNCC2)c(=O)[nH]c1=O | -7.53% (inactive) |
| COC(=O)c1ccc(NC(=O)c2ccc3nccnc3c2)cc1 | -7.47% (inactive) |
| CCN(CC)S(=O)(=O)c1ccc(S(=O)(=O)Nc2c(C)nn(C)c2C)cc1 | -5.92% (inactive) |
| COc1ccc(-c2c(C(F)(F)F)oc3cc(OCC(=O)Nc4ccccc4C(F)(F)F)ccc3c2=O)cc1OC | 10.6% (inactive) |
| CSc1nncc(-c2ccccc2)n1 | -0.45% (inactive) |
| O=C(Cc1ccc(F)cc1)N1CCC(N2CCC(C(=O)N3CCOCC3)CC2)CC1 | 4.87% (inactive) |
| CCCCn1nnc(NC(=O)CCC)n1 | -12.6% (inactive) |
| OC1(c2ccccc2)CCN(Cc2ccccc2)C2CCCCC21 (stereo not drawn) | -3.63% (inactive) |

| SMILES | inhibition |
| --- | --- |
| OC(c1ccccc1)C1CN(Cc2ccccc2)CCC1(O)c1ccccc1 (stereo not drawn) | 2.62% (inactive) |
| CN1C(C(=O)NCc2ccc(OC(F)(F)F)cc2)CC2Cn3c(nc4cc5ccccc5cc43)C21 (stereo not drawn) | 57.5% (inactive) |
| CN1C(C(=O)NCc2ccc(OC(F)(F)F)cc2)CC2Cn3c(nc4ccccc43)C21 (stereo not drawn) | -3.09% (inactive) |
| Cc1ccc(S(=O)(=O)N[C@H](C(=O)N2CCC(C(=O)N[C@@H](CCC(N)=O)C(=O)O)CC2)C(C)C)cc1 | -8.96% (inactive) |
| CN1CCN2c3ncccc3Cc3ccccc3[C@@H]2C1 | 8.88% (inactive) |
| CN1CCN2c3ncccc3Cc3ccccc3C2C1 (stereo not drawn) | -1.61% (inactive) |
| O=C(c1cc(C(=O)N2CCOCC2)c2nc3ccccc3n2c1)c1ccccc1O | 1.28% (inactive) |
| COc1ccc(C(=O)CSc2nnc(CNc3ccc(F)cc3)o2)cc1 | 15.6% (inactive) |
| COc1ccc(C(=O)CSc2nnc(CNc3ccc(C)cc3C)o2)cc1 | -7.42% (inactive) |
| C=CCNC(=O)COC(=O)c1ccc(Sc2nncn2C)c([N+](=O)[O-])c1 | -2.55% (inactive) |
| COc1ccc(CC(=O)N(Cc2ccccc2)c2ccc(C)cc2)cc1S(=O)(=O)N1CCOCC1 | 4.3% (inactive) |
| CCOC(=O)CCc1cnccc1-c1cccc(OC)c1O | 4.79% (inactive) |
| CCCN1C(=O)N(c2cccc(C)c2)C(C)(O)CC1(C)C (stereo not drawn) | 0.42% (inactive) |
| O=C(c1cccc(C(F)(F)F)c1)N1CCN(C2CCCCC2)CC1 | 6.41% (inactive) |
| CC[N+](C)(C)CC/C=C1/c2ccccc2Sc2ccc(Cl)cc21 | -9.06% (inactive) |
| CN(C)CC/C=C1/c2ccccc2Sc2ccc(Cl)cc21 | 39% (inactive) |
| CN(CCOc1ccc(-c2ccn(S(=O)(=O)c3ccc(Cl)cc3)n2)cc1)c1ccccn1 | 7.05% (inactive) |
| Cc1ccc(-c2noc(CCC(=O)N3CCCc4ccccc43)n2)cc1 | 6.56% (inactive) |
| CCOC(=O)c1c(NC(=O)COC(=O)Cc2n[nH]c(=O)c3ccccc23)sc(C(=O)NC)c1C | -12.1% (inactive) |
| O=[N+]([O-])c1cccc(-c2nc(-c3ccccc3)c(-c3cccs3)[nH]2)c1 | 1.45% (inactive) |

| SMILES | inhibition |
| --- | --- |
| O=[N+]([O-])c1cccc(-c2nc(-c3cccs3)c(-c3cccs3)[nH]2)c1 | 1.58% (inactive) |
| CN(C)c1ccc(C=C2C(=O)OC(C)(C)OC2=O)cc1 | 2.97% (inactive) |
| CC1=NN(c2ccccc2)C(=O)/C1=C/c1ccc[nH]1 | 1.35% (inactive) |
| COc1cc2cc(Oc3ccc4ccc(=O)oc4c3)c(=O)oc2cc1O[C@@H]1O[C@H](CO)[C@@H](O)[C@H](O)[C@H]1O | -3.36% (inactive) |
| c1cc2c3c(cccc3c1)NC1(CCCCC1)N2 | -8.51% (inactive) |
| CC(C)(C)C1CCC2(CC1)Nc1cccc3cccc(c13)N2 | 28.8% (inactive) |
| Cc1cc(C(=O)N2CCN(Cc3ccccc3)CC2)on1 | 4.33% (inactive) |
| CN1C(=O)N(C)C2(c3ccccc3)Nn3c(s/c(=C/c4ccccc4F)c3=O)=NC12c1ccccc1 (stereo not drawn) | 1.37% (inactive) |
| CCCC(C)C(=O)Nc1ccccc1C(=O)OCC (stereo not drawn) | -6.12% (inactive) |
| COc1ccc(C2C(C#N)=C(C)NC3=C2C(=O)CC(C)(C)C3)cc1 (stereo not drawn) | 2.98% (inactive) |
| CC1=C(C#N)C(c2cccnc2)C2=C(CC(c3ccc(Cl)cc3)CC2=O)N1 (stereo not drawn) | 49.6% (inactive) |
| Cc1ccc(C[n+]2ccccc2)cc1 | -0.58% (inactive) |
| Cc1nc2ccccn2c1P(=Nc1ccccc1)(N(C)C)N(C)C | -7.51% (inactive) |
| COC(=O)[C@@H]1C[C@@]2(O)[C@@H](O)[C@@H](O)[C@@H](O)C[C@H]2N1Cc1ccc(C(F)(F)F)cc1 | -13% (inactive) |
| CCOC(=O)c1ccc(-c2c(-c3cc(OC)c(OC)c(OC)c3)noc2C)cc1F | 8.43% (inactive) |
| CCOC(=O)c1ccc(-c2c(-c3ccc4c(c3)OCO4)noc2-c2ccsc2)cc1F | 7.75% (inactive) |
| CCCOc1ccc(N2CC(C(=O)Nc3ncccc3C)CC2=O)cc1 (stereo not drawn) | 25.7% (inactive) |
| O=C1CCc2cc(S(=O)(=O)NC(Cc3ccccc3)C(=O)NCCC3=CCCCC3)ccc2N1 (stereo not drawn) | -6.41% (inactive) |
